From PubChem BioAssay (NCI)
About 79,000 compounds went through this panel and 15% of them were active in at least one assay; those are over-represented in the sample as a whole. Unmarked numbers belong to inactive results. Calls of active or inactive are those of the source. Cut-off read from the data, not from the text of the source: active = growth inhibition above about 70%; inactive = the rest. Where a SMILES comes first, the peptide text is derived from it. The star is where a group is joined. Cbz = O=C(OCc1ccccc1)*

experiment: NCI Yeast Anticancer Drug Screen. Data for the sgs1 mgt1 strain (AID 161);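 note: 0% = growth of cultures given vehicle only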; settings: S. cerevisiae sgs1 mgt1 strain, at 50.0 µM, active compounds read high
Description: Growth inhibition of yeast strains with defined genetic alterations is measured as a screen for potential anti-cancer activity. Selected strains with alterations in DNA damage repair or cell cycle control were exposed to compounds and growth inhibition was measured relative to vehicle treated controls. The strain used in this assay is sgs1 mgt1

Compared with `Cc1nc2sccn2c1C(=O)NC(=O)Nc1ccc(Cl)cc1`, `Cc1c(C(=O)Nc2ccccc2)nnn1-c1ccnc2cc(C(F)(F)F)ccc12` is lower in growth inhibition: -2.75% for the first, -8.85% for the second.

Going from `CCN(Cc1ccc(S(=O)(=O)O)cc1)c1cccc(S(=O)(=O)O)c1` to `O=S(=O)(CCS(=O)(=O)c1ccccc1)c1ccccc1`, the growth inhibition falls from 18.4% to -22.9%.

First: O=C1/C(=C/c2ccc(O)c(CN3CCCCC3)c2)CCC/C1=C\c1ccc(O)c(CN2CCCCC2)c1
Second: Cc1cc(Br)ccc1N=Cc1ccc(C=Nc2ccc(Br)cc2C)cc1
The growth inhibition of the first is higher: 1.75% for the first, -11.8% for the second.

First: NC(=S)CNC(=O)c1ccccc1
Second: NCC(O)COCc1ccccc1 (stereo not given)
The growth inhibition of the first is lower: -29.3% for the first, -1.65% for the second.

First: COC(=O)C(NC(=O)C(C)NC(=O)C1CCCN1C(=O)CNC(=O)C(CO)NC(=O)C(NC(=O)OCc1ccccc1)C(C)O)C(C)O (stereo not given) (Cbz-TSGPAT-OMe; configuration not given here)
Second: O=C(O)c1ccccc1C(=O)CC(O)(C(F)(F)F)C(F)(F)F
The growth inhibition of the first is lower: -4.7% for the first, -1.5% for the second.

Going from `CC(=O)c1ccc(O)c(C)c1` to `O=C(O)c1cc([N+](=O)[O-])cc(P(=O)(O)O)c1`, the growth inhibition rises from -6.55% to -2%.

Going from `CSc1cc2c(cc1N)C(=O)c1ccccc1-2` to `CSc1c(C)n([O-])c2ccccc2[n+]1=O`, the growth inhibition rises from 7.4% to 8.85%.

Compared with `NC(N)=Nc1ccc(Sc2ccc(N=C(N)N)cc2)cc1`, `Cc1ccc(N=Nc2ccc(C)cc2NC(=S)Nc2ccccc2)cc1` is higher in growth inhibition: -16.6% for the first, -12.3% for the second.

Compared with `Cc1ccc(S(=O)(=O)C/C(=N\Nc2ccc([N+](=O)[O-])cc2[N+](=O)[O-])c2ccccc2)cc1`, `NC(=S)n1nc(-c2ccccc2)c(N=Nc2cccc([N+](=O)[O-])c2)c1-c1ccccc1` is higher in growth inhibition: 17.6% for the first, 31.1% for the second.

Going from `Brc1c(CCc2ccc3ccccc3c2Br)ccc2ccccc12` to `O=C(C[n+]1ccccc1-c1ccccn1)c1ccc(-c2ccccc2)cc1`, the growth inhibition rises from 13.2% to 22.4%.

Going from `Cc1cc(N/N=C/c2ccnc3ccccc23)c2cc3c(cc2n1)OCO3` to `O=Cc1cccc(/C=N/Nc2nnc(N/N=C/c3cccc(C=O)c3)c3ccccc23)c1`, the growth inhibition rises from 23.4% to 35.5%.

First: CC1OC(c2c(Cl)cccc2[N+](=O)[O-])OC1C (stereo not given)
Second: Cn1c(Nc2ccccc2)c([N+](=O)[O-])c(=O)n(C)c1=O
The growth inhibition of the first is higher: 5.6% for the first, -5% for the second.

First: N#Cc1c(O)cc(=O)n2c1[nH]c1ccccc12
Second: Cc1nnsc1-c1nc2ccccc2[nH]1
The growth inhibition of the first is lower: -22% for the first, 9.35% for the second.

Compared with `O=[N+]([O-])c1ccc(Cl)c(C=NC23CC4CC(CC(C4)C2)C3)c1`, `Clc1ccc(Nc2ncco2)cc1Cl` is higher in growth inhibition: -29% for the first, 30.6% for the second.

Compared with `O=C(Cl)C(Cl)(c1ccccc1)c1ccccc1`, `CS(=O)(=O)Nc1nc2ccccc2c(=O)o1` is lower in growth inhibition: 4.15% for the first, -15.3% for the second.

First: O=c1ccn(C2OC(CO)C(O)C2Cl)c(=O)[nH]1 (stereo not given)
Second: CSC1(C)C(=O)Nc2ccc(C(F)(F)F)cc21 (stereo not given)
The growth inhibition of the first is lower: -11.4% for the first, -0.05% for the second.

Going from `CC(=O)O[C@]12CCCCCC1C1(O)C(O)CCCC[C@H]12` (stereo not given in full) to `CCC(C)(O)P(=O)(O)O` (stereo not given), the growth inhibition rises from -21.2% to 0.35%.

First: COc1cc2c(OC)cc1CSCc1sc(C)c(c1Br)CSC2
Second: Cc1cc(-c2cc(C)c(N)cc2S(=O)(=O)O)c(S(=O)(=O)O)cc1N
The growth inhibition of the first is higher: 4.7% for the first, -1.2% for the second.

With `CCN(CC)CCCNc1ccc([N+](=O)[O-])c2nc3ccccc3c(N)c12` the growth inhibition was 15.8%.

With `CC(C)(C)NC(=S)N/N=C/c1ccccn1` the growth inhibition was 90.5% (active).
In the case of `CC[N+](C)(CC)CCNc1cc2c(c3c(=O)c4ccccc4sc13)CCCC2`, the growth inhibition is reported as 99.1% (active).
With `O=C(O)c1cc(Cl)ccc1-c1ccc(Cl)cc1C(=O)Nc1ccc2c(c1)Cc1ccccc1-2` the growth inhibition was 94.6% (active).
